# Only some compounds are listed: those with a hit (about 10% of all), similar ones and a draw of the others.
# HEK293 tox: HEK 293 cell cytotoxicity; HEK 293 viability, ATP luminescence (CellTiter-Glo), 48-72 h; Potency, µM (top dose mostly 115 µM), for inactives: at the top dose activity change, negative = cytotoxicity, most hits filed as inhibitors; 94,000 compounds, 6.6% hits; also: % is scaled to controls: 0 for no effect and ±100 for the full control effect; nearly all actives have a fitted effect of over 60% in size
#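 Cells seeded first (HEK 293, 250 cells/well), then compound added by pintool. Incubation ran 48 or 72 hr at 37 degree Celsius. CellTiter-Glo was added and luminescence imaged after 10 min at room temperature.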
# hNpr1 antagonist: antagonists of human natriuretic peptide receptor Npr1; Potency, µM (doses to about 46.3 µM), for inactives: top-dose activity change, negative = inhibition, usual class: inhibitors; HEK293 hNpr1 GloSensor cGMP, ANP-stimulated luminescence; 76,000 compounds, 1.6% hits; P16066; calls by dose curve; also: % is scaled to controls: 0 for no effect and ±100 for the full control effect; nearly all actives have a fitted effect of over 60% in size
#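 HEK293 cells stably expressing human Npr1 and cGMP GloSensor pGS-40F, loaded 2 h with 2% GloSensor reagent, given compound 30 min at room temperature. Luminescence read before and 20 min after 0.1 nM hNppA.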
# 3T3 cytotox: kills NIH 3T3 cells. Potency, µM (titrated, usually from 96.7 µM), for inactives: top-dose activity change, negative = cytotoxicity, most hits filed as inhibitors. AID 1345082. 94,000 compounds, 4.3% hits. NIH 3T3 viability, CellTiter-Glo ATP luminescence, 48-72 h; also: % is scaled to controls: 0 for no effect and ±100 for the full control effect; nearly all actives have a fitted effect of over 55% in size
#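 Viability of NIH 3T3 cells after 48 or 72 hr compound treatment at 37 °C was assessed by CellTiter-Glo, with luminescence imaged following a 10 min room-temperature step.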
# FLuc inh: inhibitors of firefly (Photinus pyralis) luciferase | AID 1347043 | P08659 | 76,000 compounds, 2.5% hits | Potency, µM (highest dose often 115 µM), most hits filed as inhibitors | purified P. pyralis luciferase, luminescence, biochemical; also: % is scaled to controls: 0 for no effect and ±100 for the full control effect; nearly all actives have a fitted effect of over 65% in size
#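 Luminescence read by CCD imager after adding enzyme (10nM final) to wells holding compound, titrated in qHTS. Substrates 10uM each D-luciferin and ATP; buffer 50mM Tris acetate pH 7.5, 10mM Mg acetate, Tween-20, BSA.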
# GPT2 inhibitor: blocks human glutamate pyruvate transaminase 2; 100,000 compounds, 0.25% hits; Potency, µM (highest dose often 57.7 µM), for the others: at the highest dose activity change, negative = inhibition, actives largely listed as inhibitors; Recombinant GPT2, coupled pyruvate oxidase/HRP Amplex Red fluorescence; also: % is scaled to controls: 0 for no effect and ±100 for the full control effect; nearly all actives have a fitted effect of over 60% in size
#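 GPT2 10ng/uL, a-KG 250uM, L-Ala 2mM, HEPES pH7.5 + 0.0001% Tween; 30 min RT. Then Amplex mix (PO/HRP/ThPP), 30 min RT dark, fluorescence. AOA 50uM used as positive control.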
# NPR1 antag cnf: hNpr1 antagonism, confirmation assay; 1,400 compounds, 76% hits; Potency, µM (series often up to 57.6 µM), inactives show at the highest dose activity change, negative = inhibition, most hits filed as inhibitors; shares compounds with hNpr1 antagonist; HEK293 hNpr1 cGMP GloSensor luminescence, ANP-stimulated; calls by dose curve; also: nearly all actives have a fitted effect of over 70% in size
# Npr2 selectivity: selectivity test of Npr1 antagonists against human Npr2; shares compounds with hNpr1 antagonist; HEK293 hNpr2 GloSensor cGMP luminescence, CNP-stimulated; Potency, µM (top dose mostly 57.6 µM), for the others: at the top dose activity change, negative = inhibition, usual class: inhibitors; 1,400 compounds, 67% hits; calls by dose curve; also: nearly all actives have a fitted effect of over 70% in size
# FLuc inh counter: counter-screen for Npr1 antagonists: firefly luciferase inhibitors; shares compounds with hNpr1 antagonist; purified FLuc enzyme, luminescence, Km substrate; Potency, µM (highest dose often 57.6 µM), for the others: at the highest dose activity change, negative = inhibition, usual class: inhibitors; 1,400 compounds, 0.7% hits; AID 1347047; also: 0% is about no effect
# GloSensor cGMP: counter-screen for Npr1 antagonists: GloSensor control cell line; shares compounds with hNpr1 antagonist; HEK293 GloSensor cGMP, SNP-stimulated, luminescence; Potency, µM (series often up to 57.6 µM), for the others: at the highest dose activity change, negative = inhibition, hits mostly inhibitors; 1,400 compounds, 69% hits; AID 1347051; calls by dose curve; also: % is scaled to controls: 0 for no effect and ±100 for the full control effect; nearly all actives have a fitted effect of over 70% in size
# * marks the source's active call; other numbers are inactive results; i = inactive; ? = inconclusive; nt = no result given; [ ] = remark or other dose. Unless noted, calls follow the shape of the dose curve; as a rule, active = well fitted curve in the direction sought with a large enough effect; inconclusive = small, poorly fitted or top-dose-only effect, or another doubt; inactive = no such curve, though single readings can be large; an effect the other way counts as inactive or inconclusive. Potency is read from the fitted curve at half-maximal effect.
SMILES,HEK293 tox,hNpr1 antagonist,3T3 cytotox,FLuc inh,GPT2 inhibitor,NPR1 antag cnf,Npr2 selectivity,FLuc inh counter,GloSensor cGMP
O=C(C1CCCC1)N1Cc2ccccc2CC2(CCCN(Cc3ccccc3)C2)C1 (centres undefined),?,nt,?,nt,i,nt,nt,nt,nt
NC(=O)Cc1c[nH]c2ncc(-c3ccccc3Oc3ccccc3)cc12,?,25µM*,?,i,-3%[88.5 µM],35µM*,35µM*,-1%[86.2 µM],20µM*
CN(C(=O)c1cnc2n1CCN(CCc1ccccc1)CC2)c1ccccc1,?,-2%[70.6 µM],?,i,-7%[88.5 µM],nt,nt,nt,nt
O=C(Nc1cccc2ccccc12)O[C@@H]1CO[C@H]2[C@@H]1OC[C@@H]2NC(=O)c1cccs1,?,22µM*,-40%[174 µM],i,?,35µM*,?,-2%[86.2 µM],31µM*
O=C(c1ccc2nc(-c3ccc(F)cc3)cn2c1)N1CCC(F)CC1,?,-10%,-26%,i,3%,nt,nt,nt,nt
CC1=C[C@@H](CNC(=O)COCC(=O)O)[C@H](C(C)C)C[C@H]1Cc1nc2ccccc2n1C,-6%[172 µM],-16%[70.6 µM],-29%[174 µM],i,-7%[88.5 µM],nt,nt,nt,nt
CN(Cc1ccc(F)cc1)Cc1cccnc1,-15%[230 µM],5%[70.6 µM],-16%[174 µM],i,i,nt,nt,nt,nt
CCOc1ccc(C(=O)N2CCC(Cc3nc(-c4ccc(OC)cc4)no3)CC2)cc1OCC,40µM*,6.3µM*,?,i,i,11µM*,15µM*,2%,9.7µM*
Clc1ccc(CN2CCC3(CC2)CC(c2cccnc2)=NO3)cc1,?,nt,-22%,nt,-7%,27µM*,?,4%,24µM*
CCOC(=O)[C@H]1[C@@H](O)C(=O)N(C(C)C)C12CCN(C(=O)Nc1ccc3c(c1)OCO3)CC2,-2%,nt,?,nt,nt,nt,nt,nt,nt
COc1ccc(-c2noc(CC3CCN(C(=O)c4cc(F)ccc4F)CC3)n2)cc1,?,7.1µM*,?,i,i,6.9µM*,6.9µM*,-4%,4.3µM*
COc1ccc2nc3n(c2c1)[C@@H](CNCc1ccc2c(c1)OCO2)COC3,?,32µM*,?,i,?,40µM*,40µM*,-9%[86.2 µM],40µM*
COc1ccc(-c2nc(C)nc3c2CN(C(C)=O)CC3)cc1,-16%[172 µM],-13%[70.6 µM],-23%[138 µM],i,i,nt,nt,nt,nt
Fc1cc(Nc2ncc(-c3ccccc3)c3c2OCC3)cc(N2CCOCC2)c1,?,1%[70.6 µM],?,i,3%[88.5 µM],nt,nt,nt,nt
CCOc1ccc(C(=O)N2CCC(Cc3nc(-c4ccc(F)cc4)no3)CC2)cc1OCC,?,4µM*,40µM*,i,-3%,3.9µM*,6.1µM*,2%,4.8µM*
COCCCNC(=O)C1CCCN1Cc1cccc(-c2cccc(OC)c2)c1 (centres undefined),?,nt,?,nt,-3%,nt,nt,nt,nt
CC(=O)c1ccc(NC(=O)N[C@H]2CO[C@H]3[C@@H]2OC[C@@H]3n2nnnc2Oc2ccc(-n3ccnc3)cc2)cc1,-12%,-4%,-17%,i,3%,nt,nt,nt,nt
O=C(c1cccs1)N1CCC2(CC1)CC(Cc1ccc(F)cc1)CCO2 (centres undefined),?,11µM*,?,i,-16%,27µM*,27µM*,-2%,27µM*
Cc1nc(C2CC(O)C2)cc(N2CCN(c3nc4ccccc4s3)CC2)n1 (centres undefined),?,7.1µM*,?,i,i,9.7µM*,11µM*,1%,8.6µM*
NC(=O)c1ccccc1OCC(=O)N1CC(CNC(=O)Nc2ccccc2)C2(C1)CN(c1ccccc1)C2 (centres undefined),?,-1%,?,i,2%,nt,nt,nt,nt
CCOc1ccc(C(=O)N2CCCN(c3cc(-c4ccc(Cl)cc4)[nH]n3)CC2)cc1,40µM*,?,?,i,i,19µM*,22µM*,4%,17µM*
CC1=C[C@@H](CC#N)[C@H](C(C)C)C[C@H]1CC(=O)N(C)CCc1ccccn1,-16%[172 µM],-14%[70.6 µM],1%[174 µM],i,-13%[88.5 µM],nt,nt,nt,nt
COc1cc(Cl)ccc1C(=O)NC1CCN(c2cc(C(F)(F)F)nc(C)n2)CC1,?,?,?,i,-4%,22µM*,22µM*,2%,19µM*
COCC1CN(C2CCC2)CC12CCN(C(=O)Cc1ccccc1)CC2 (centres undefined),?,8%,-14%,i,i,nt,nt,nt,nt
Cc1ccc(OCCC2CCN(C(=O)Cc3cccnc3)C2)cc1 (centres undefined),?,?,-29%,i,i,?,?,-5%,?
SMILES,HEK293 tox,hNpr1 antagonist,3T3 cytotox,FLuc inh,GPT2 inhibitor,NPR1 antag cnf,Npr2 selectivity,FLuc inh counter,GloSensor cGMP
O=C(C1CCCN(c2nc(-c3ccccc3)nc3c2CCC3)C1)N1CCCNCC1 (centres undefined),?,1%,?,i,-6%,nt,nt,nt,nt
O=C(NCCC1CCN(C(=O)Nc2cccc(F)c2)CC1)c1ccccc1F,?,1%,-27%,?,i,nt,nt,nt,nt
O=C(NC1CCCN(CCn2nc3n(c2=O)CCCC3)C1)c1cccnc1 (centres undefined),-10%,nt,-17%,nt,nt,nt,nt,nt,nt
Cc1nn2c(c1-c1ccccc1-c1ccccc1)N(CCC(C)C)CCC2,7.9µM*,1.6µM*,8.9µM*,i,-15%[88.5 µM],0.99µM*,1.6µM*,-14%[86.2 µM],0.79µM*
Cc1cccc(-n2ncc3c2CCCC3NC(=O)c2c(F)ccc(F)c2F)c1C (centres undefined),-66%,5µM*,?,i,i,11µM*,11µM*,1%,8.6µM*
Cc1ccc2nc3n(c2c1)[C@@H](CNCc1ccc2c(c1)OCO2)COC3,?,25µM*,?,i,-7%[88.5 µM],35µM*,35µM*,0%[86.2 µM],31µM*
O=C(CCc1ccccc1)N1CCC(Cc2nc(-c3ccc(F)cc3)no2)CC1,45µM*,5µM*,?,i,-9%,6.1µM*,7.7µM*,1%,5.4µM*
O=C(O)c1ccc(CN2CC[C@H](c3nnc(-c4ccc(Cl)cc4)o3)C2)cc1,?,-4%[70.6 µM],?,i,-1%[88.5 µM],nt,nt,nt,nt
